For 9 molecules, growth results are on record in PubChem BioAssay (NCI).

SMILES strings stand for the structures. Compounds without any hit were thinned out: in the full panel of roughly 83,000, 20% have a hit.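 Growth was measured after 48 h exposure to one concentration of compound in 96-well plates. Values under 10 count as active.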 A number with no mark means an inactive call. Activity calls are given as the source filed them.

Common to all, as to test: NCI-60 one-dose screen, 48 h (100 = growth as untreated, 0 = no growth, -100 = all killed)
Common to all, as to details: 10 µM unless noted

The subject of experiment [1] is HCT-15 colon.
Experiment [2] has as its system HT29 colon.
The subject of experiment [3] is SNB-75 CNS.
For experiment [4], the system named is SNB-19 CNS.
Experiment [5] concerns U251 CNS.
The test system of experiment [6] is PC-3 prostate.
Experiment [7] deals with SK-MEL-5 melanoma.
Experiment [8] relates to UACC-62 melanoma.
In experiment [9] the test system is LOX IMVI melanoma.
In experiment [10] the test system is SK-MEL-28 melanoma.
Experiment [11] has as its system EKVX NSCLC.
Experiment [12] deals with SN12C renal.
The subject of experiment [13] is UO-31 renal.
Experiment [14] concerns TK-10 renal.
In experiment [15] the test system is ACHN renal.
In experiment [16] the test system is A498 renal.
The test system of experiment [17] is CCRF-CEM leukemia.
Experiment [18] relates to MOLT-4 leukemia.
The test system of experiment [19] is CAKI-1 renal.

In the case of `CC(C)(C)c1nc(-c2cccc(NS(=O)(=O)c3c(F)cccc3F)c2F)c(-c2ccnc(N)n2)s1`, the growth in [1] is 90.8%; in experiment [2], 8.76% (active); in experiment [3], 107%; in experiment [4], 111%; in [5], 113%; in experiment [6], 100%. Besides, the growth in experiment [7] is 61.1%; in [8], 30.9%; in experiment [9] it was 24.5%; in [10] it was 37.1%; in [11], 97.7%; in experiment [12], 80.1%. Also, the growth is 37.1% in [13]; 65.2% in [14]; 59.3% in experiment [15]; 135% in experiment [16]; 59% in experiment [17]; 39.4% in [18].
In the case of `CNC(=O)c1cc(Oc2ccc3nc(NC(=O)Nc4ccc(Cl)c(C(F)(F)F)c4)sc3c2)ccn1`, the growth in experiment [1] is 23.5%; in [2], 3.52% (active); in [3], -58.8% (active); in experiment [4], 33.5%; in experiment [5] it was -9.69% (active); in experiment [6], 12.4%. Also, the growth in [7] is 25.7%; in experiment [8], 8.48% (active); in experiment [9] it was 1.46% (active); in experiment [10], 34.7%; in experiment [11], 9.24% (active); in experiment [12], 15.6%. The growth in experiment [14] is -55.1% (active); in experiment [15] it was -22.2% (active); in [19] it was 53.4%; in experiment [16], 30%; in [17], 27.8%; in experiment [18], 38%.
With `CN1C/C=C\CCOc2cccc(c2)-c2ccnc(n2)Nc2cccc(c2)C1`, the growth was -16.9% (active) in [1]; -16.8% (active) in experiment [2]; -98.6% (active) in [3]; 0.69% (active) in experiment [4]; -52.9% (active) in experiment [5]; -41.9% (active) in [6]. The growth in experiment [7] is -95.1% (active); in experiment [8], -62.7% (active); in experiment [9] it was -79.4% (active); in experiment [10] it was -76% (active); in [11] it was -14.7% (active); in experiment [12], -41.5% (active). Moreover, the growth is -53.2% (active) in experiment [14]; -37.9% (active) in experiment [15]; -87.9% (active) in experiment [19]; -77.8% (active) in [16]; 3.32% (active) in experiment [17]; -20% (active) in experiment [18].
In the case of `COC(=O)[C@@H](NC(=O)[C@@H](OC)[C@@H]1Cc2cc3cc(OC4CC(OC5CC(O)C(O)C(C)O5)C(O)C(C)O4)c(C)c(O)c3c(O)c2C(=O)[C@H]1OC1CC(OC2CC(OC3CC(C)(O)C(O)C(C)O3)C(O)C(C)O2)C(O)C(C)O1)C(C)C` (stereo not given in full), the growth was 23.9% in experiment [1]; 6.32% (active) in experiment [2]; -24.3% (active) in [3]; 8.43% (active) in experiment [4]; -28.1% (active) in [5]; 18.8% in experiment [6]. Besides, the growth is -74.3% (active) in experiment [7]; -65.1% (active) in [8]; -76.2% (active) in experiment [9]; -1.86% (active) in experiment [10]; 25.3% in experiment [11]; 13.2% in [12]. For the same molecule, the growth in experiment [14] was 21.7%; in experiment [15], 0.317% (active); in experiment [19], 20%; in experiment [16] it was -83.2% (active); in experiment [17], 7.92% (active); in [18] it was 1.35% (active).
In the case of `CCc1cc2c(cc1N1CCC(N3CCOCC3)CC1)C(C)(C)c1[nH]c3cc(C#N)ccc3c1C2=O`, the growth is 7.91% (active) in experiment [1]; -58% (active) in [2]; -90.3% (active) in [3]; 20.2% in experiment [4]; -19.5% (active) in [5]; 4.07% (active) in [6]. Also, the growth was 10.2% in experiment [7]; -16.4% (active) in experiment [8]; -16.2% (active) in experiment [9]; -27.2% (active) in experiment [10]; 15.9% in [11]; -14.9% (active) in experiment [12]. The growth in experiment [14] is -12.1% (active); in experiment [15], -27.3% (active); in experiment [19] it was -46.7% (active); in experiment [16], -37.1% (active); in [17], 22.4%; in experiment [18], 25.4%.
On to `CCOC(=O)c1sc(NC(=O)COc2ccc(/C=C3\Cc4ccc(Cl)cc4C3=O)cc2)nc1C`, for which the growth in experiment [1] was 120%; in experiment [2], 116%; in experiment [3], 95.8%; in experiment [4], 102%; in experiment [5], 99.2%; in experiment [6], 97%. The growth in experiment [7] is 106%; in experiment [8], 93.4%; in experiment [9] it was 97.9%; in [10] it was 127%; in experiment [11], 111%; in experiment [12] it was 102%. Further, the growth in experiment [14] is 149%; in experiment [15], 102%; in experiment [16], 143%; in experiment [17] it was 101%; in experiment [18], 60.6%.
On to `Cn1c(Nc2ccc(C(F)(F)F)cc2)nc2cc(Oc3ccnc(-c4ncc(C(F)(F)F)[nH]4)c3)ccc21`, for which the growth in experiment [1] was 21.4%; in experiment [2], 6.83% (active); in experiment [3], 61.2%; in experiment [4], 56.6%; in experiment [5], 46.3%; in [6], 65.8%. Moreover, the growth in experiment [7] is 39%; in experiment [8], 8.71% (active); in [9] it was 34.1%; in experiment [10], 8.35% (active); in [11], 57.9%; in [12] it was 59.8%. In addition, the growth was 28.8% in experiment [13]; 95% in experiment [14]; 34.7% in experiment [19]; 23.7% in experiment [16]; 36.6% in experiment [17]; 25.7% in experiment [18].
On to `CCOc1cc2ncc(C#N)c(Nc3ccc(OCc4ccccn4)c(Cl)c3)c2cc1NC(=O)/C=C/CN(C)C`, for which the growth in experiment [1] was -0.289% (active); in experiment [2], -54.5% (active); in experiment [3], 34.1%; in experiment [4], -44.2% (active); in [5] it was 3.18% (active); in [6], 9.27% (active). Also, the growth in experiment [7] is 14.8%; in experiment [8] it was -64.1% (active); in [9], -67.8% (active); in [10] it was -79.5% (active); in experiment [11], 20.7%; in [12] it was -62.8% (active). Also, the growth in experiment [14] is 5.99% (active); in [15] it was -56% (active); in [19], 5.2% (active); in experiment [16], 34.7%; in [17] it was 3.88% (active).
Turning to `Cc1cc(-c2cc(OC(=O)c3ccccc3)ccc2Cl)cc2nnc(Nc3ccc(OCCN4CCCC4)cc3)nc12`, the growth in experiment [1] was -66.9% (active); in experiment [2] it was 63.9%; in experiment [3], 32.7%; in experiment [4], 91.9%; in [5], 84.8%; in [6], -20.2% (active). For the same molecule, the growth in experiment [7] is 83.1%; in experiment [8], 75.6%; in experiment [9], 48.4%; in experiment [10], 89.2%; in experiment [11] it was 92.3%; in experiment [12] it was 66.3%. Further, the growth in [14] is 89.7%; in experiment [15], 74.2%; in experiment [19], 86.3%; in [16] it was 94.3%; in [17] it was 3.09% (active); in [18], 73.1%.
